Screens deposited in PubChem BioAssay by National Center for Advancing Translational Sciences (NCATS).
Compounds with a hit are over-represented: about 10% of the library has one in this group of screens.
HP1b binding inh = blocks HP1-beta chromodomain binding to methylated histone tails; P83916; AlphaScreen HP1-beta / biotin-H3K9me3 peptide binding; Potency, µM (series often up to 114 µM), for the others: at the top dose activity change, negative = inhibition, hits mostly inhibitors; hit rate 0.56% among 390,000; AID 540317; also: potency is read from the fitted curve at half-maximal effect; nearly all actives have a fitted effect of over 70% in size
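HP1-beta protein (50 nM final) preincubated 30 min at room temperature with biotinylated H3(1-18)K9me3 peptide (50 nM) in PBS pH 7.4, 0.01% Tween-20, then compound added for 30 min. AlphaScreen streptavidin donor/nickel chelate acceptor beads (10 ug/mL final), 30 min dark, luminescence read.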
G9a inh = blocks human histone lysine methyltransferase G9a. Q96KQ7. G9a H3K9 monomethylation, AlphaScreen, 2 h. Potency, µM (series often up to 102 µM), without a hit: top-dose activity, negative = inhibition, usual class: inhibitors. hit rate 8.8% among 350,000; also: potency is read from the fitted curve at half-maximal effect; % is scaled to controls: 0 for no effect and ±100 for the full control effect; nearly all actives have a fitted effect of over 75% in size
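Readings reflect AlphaScreen signal from monomethyl-H3K9 antibody detection. HMT at 20 nM; substrate b-H3K9 500 nM; cofactor SAM 20 uM; 2 h RT reaction; compounds tested as titrations in qHTS with 15 min preincubation.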
CtBP-E1A blk = blocks the CtBP interaction with E1A; AlphaScreen GST-E1A/His-CtBP binding, 1536-well; stronger effect = lower value; AID 651724; hit rate 0.49% among 340,000; activity change, % (concentration not given with the values); in the data active = activity change below about -65%; inconclusive = mostly about -30% to -63%; also: % is scaled to controls: 0 for no effect and ±100 for the full control effect
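Steps: dispense buffer (Tris pH 8.0, NaCl 300 mM, TCEP 1 mM, BSA, Tween 20); add 5X protein mix (GST-E1A, His-CtBP, 125 nM each); pin 23 nL compound; 2 h at 37 °C, dark; add 5X beads (50 ug/mL); 1 h; read.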
Six1-Eya2 inh = blocks human Six1 binding to Eya2 | AlphaScreen GST-Six1/His-Eya2 binding, biochemical; stronger effect = lower value | Q15475+O00167 | activity change, % (no concentration beside the values) | hit rate 0.56% among 360,000; in the data active = activity change below about -65%; inconclusive = mostly about -30% to -63%; also: % is scaled to controls: 0 for no effect and ±100 for the full control effect
Target sequence (O00167 whole entry, looked up): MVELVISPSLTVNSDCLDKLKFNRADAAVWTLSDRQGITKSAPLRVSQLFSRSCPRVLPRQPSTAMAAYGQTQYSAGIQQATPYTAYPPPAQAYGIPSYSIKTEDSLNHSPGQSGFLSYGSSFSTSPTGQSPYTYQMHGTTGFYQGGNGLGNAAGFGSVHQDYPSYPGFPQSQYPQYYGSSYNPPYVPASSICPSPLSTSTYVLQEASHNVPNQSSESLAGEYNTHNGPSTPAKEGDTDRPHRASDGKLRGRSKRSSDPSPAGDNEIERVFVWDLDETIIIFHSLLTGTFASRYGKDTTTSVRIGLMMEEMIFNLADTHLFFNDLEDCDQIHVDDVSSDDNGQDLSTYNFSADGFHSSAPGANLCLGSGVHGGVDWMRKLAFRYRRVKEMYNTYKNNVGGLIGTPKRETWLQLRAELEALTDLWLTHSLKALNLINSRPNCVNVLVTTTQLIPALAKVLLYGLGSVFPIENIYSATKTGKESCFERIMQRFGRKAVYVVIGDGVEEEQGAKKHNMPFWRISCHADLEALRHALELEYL
Target sequence (Q15475 whole entry, looked up): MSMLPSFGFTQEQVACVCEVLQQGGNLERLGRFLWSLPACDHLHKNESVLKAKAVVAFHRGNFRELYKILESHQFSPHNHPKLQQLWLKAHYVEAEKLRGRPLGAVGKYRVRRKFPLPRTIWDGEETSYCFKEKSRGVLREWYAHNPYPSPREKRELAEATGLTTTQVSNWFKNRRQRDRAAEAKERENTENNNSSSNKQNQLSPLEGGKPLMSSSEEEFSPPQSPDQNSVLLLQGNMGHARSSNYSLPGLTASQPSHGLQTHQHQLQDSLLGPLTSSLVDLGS
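AlphaScreen luminescence read after one hour at 37 °C in darkness. Pin-transferred compounds met GST-Six1 and His-Eya2 protein (5X stock 250 nM/500 nM) plus glutathione donor and Ni-chelate acceptor beads (5X, 50 ug/mL).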
BAZ2B block = BAZ2B (human) inhibition. AlphaScreen BAZ2B-H3K14Ac peptide displacement. hit rate 4.4% among 360,000. Potency, µM (titrated, usually from 114 µM), for the others: at the top dose activity change, negative = inhibition, most hits filed as inhibitors. Q9UIF8; also: potency is read from the fitted curve at half-maximal effect; % is scaled to controls: 0 for no effect and ±100 for the full control effect; nearly all actives have a fitted effect of over 60% in size
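AlphaScreen luminescence quantifies BAZ2B engagement of H3K14Ac peptide; the protein and biotinylated peptide are both at 50 nM final, buffer PBS pH 7.4 with 0.01% Tween-20, all steps at room temperature.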
JMJD2A Tudor inh = JMJD2A Tudor domain (human) inhibition; O75164; AlphaScreen JMJD2A-Tudor / H3K4me3 peptide binding; Potency, µM (doses to about 114 µM), for inactives: at the top dose activity change, negative = inhibition, most hits filed as inhibitors; hit rate 4.4% among 390,000; AID 504339; also: potency is read from the fitted curve at half-maximal effect; % is scaled to controls: 0 for no effect and ±100 for the full control effect; nearly all actives have a fitted effect of over 50% in size
Active calls of the source: *; [ ] = another dose, or the depositor's remark. Unless noted, calls follow the shape of the dose curve; as a rule, active = well fitted inhibition curve with a large enough effect; inconclusive = small, poorly fitted or top-dose-only effect; inactive = no such curve, though single readings can be large or run the other way.

Results for COc1cc(-c2nc3c4ccccc4nc(=S)n3[nH]2)cc(OC)c1OC ?
HP1b binding inh: 20%; CtBP-E1A blk: 2; Six1-Eya2 inh: 7; BAZ2B block: -3%; JMJD2A Tudor inh: -19%

How did NC(=O)c1cc(S(=O)(=O)NCC2CCC(C(=O)Nc3ccc(Cl)cc3)CC2)cs1 (stereo not given) do in these assays?
HP1b binding inh: -6%; G9a inh: 4%[59 µM]; BAZ2B block: -1%; JMJD2A Tudor inh: -13%

How did O=c1c2ccccc2oc2nc(-c3ccco3)n(Cc3ccccc3)c(=O)c12 do in these assays?
HP1b binding inh: 20%; G9a inh: inconclusive; CtBP-E1A blk: -11; Six1-Eya2 inh: -3; BAZ2B block: 56µM*; JMJD2A Tudor inh: -14%

What do the screens show for `Cc1ccc(NC(=O)[C@H](NC(=O)[C@@H]2Cc3ccccc3CN2)c2ccccc2)cc1`?
HP1b binding inh: 9%; CtBP-E1A blk: -9; Six1-Eya2 inh: 1; BAZ2B block: inconclusive; JMJD2A Tudor inh: -26%

How did NNc1ccc2c(C(F)(F)F)cc(C(F)(F)F)nc2n1 do in these assays?
HP1b binding inh: 40%; G9a inh: 35µM*; CtBP-E1A blk: -1; Six1-Eya2 inh: -3; BAZ2B block: -11%; JMJD2A Tudor inh: -27%

How did COC(=O)c1ccc2c(=O)n(CCCCCC(=O)O)c(=S)[nH]c2c1 do in these assays?
HP1b binding inh: 42%; G9a inh: 45µM*; CtBP-E1A blk: 4; Six1-Eya2 inh: -3; BAZ2B block: -28%; JMJD2A Tudor inh: 50µM*

How did CCOC(=O)c1cccc(NC(=O)C(C)n2nc(C)c3c(C)n(-c4ccccc4)nc3c2=O)c1 (stereo not given) do in these assays?
HP1b binding inh: 16%; G9a inh: -35%[59 µM]; BAZ2B block: -13%; JMJD2A Tudor inh: -13%

How did CCCCN(C)CCNC(=S)Nc1ccc2nc(N3CCN(CC)CC3)cc(C)c2c1 do in these assays?
HP1b binding inh: -15%; G9a inh: 45µM*; CtBP-E1A blk: -5; Six1-Eya2 inh: -2; BAZ2B block: -4%; JMJD2A Tudor inh: -18%

What do the screens show for `COCCNc1ccnc(-c2ccccc2C)n1`?
G9a inh: 0%[0.501 µM]

What do the screens show for `Cc1cccn2c(=O)cc(COc3cccc(NC(=O)c4ccccc4F)c3)nc12`?
HP1b binding inh: 11%[57 µM]; G9a inh: -17%[59 µM]; BAZ2B block: -27%; JMJD2A Tudor inh: inconclusive

Results for O=C(O)c1nccnc1C(=O)N1CCN(c2ccccc2)CC1 ?
HP1b binding inh: 24%; G9a inh: inconclusive; CtBP-E1A blk: 1; Six1-Eya2 inh: 9; BAZ2B block: 56µM*; JMJD2A Tudor inh: inconclusive

What do the screens show for `CC1CCN(CCOc2cc(Cl)ccc2Cl)CC1`?
HP1b binding inh: inconclusive; G9a inh: inconclusive; CtBP-E1A blk: 0; Six1-Eya2 inh: -6; BAZ2B block: 50µM*; JMJD2A Tudor inh: 3.5µM*

Results for Cc1ccc(S(=O)(=O)Nc2ccc(N(C)C)cc2)cc1 ?
HP1b binding inh: inconclusive; G9a inh: -148%[59 µM]; CtBP-E1A blk: -18; Six1-Eya2 inh: -19; BAZ2B block: 35µM*; JMJD2A Tudor inh: 56µM*

Results for O=C(CCNS(=O)(=O)c1ccc(Cl)cc1)OCC(=O)c1ccc[nH]1 ?
HP1b binding inh: 15%; G9a inh: -3%; CtBP-E1A blk: -1; Six1-Eya2 inh: -2; BAZ2B block: -9%; JMJD2A Tudor inh: -5%

What do the screens show for `CCC(=O)Nc1nc(CC(=O)Nc2ccccc2OC)cs1`?
HP1b binding inh: 28%; G9a inh: -3%[59 µM]; CtBP-E1A blk: -4; Six1-Eya2 inh: -8; BAZ2B block: -7%; JMJD2A Tudor inh: -9%

How did Cc1ccc(Cn2c(O)c(N=NC(=S)Nc3ccccc3F)c3ccccc32)cc1 do in these assays?
HP1b binding inh: -8%; G9a inh: 11µM*; Six1-Eya2 inh: -19; BAZ2B block: 40µM*; JMJD2A Tudor inh: inconclusive

How did Cc1ccccc1Nc1nc(N)nc(COC(=O)/C=C/c2ccco2)n1 do in these assays?
HP1b binding inh: 10%; G9a inh: 50µM*; Six1-Eya2 inh: -7; BAZ2B block: inconclusive; JMJD2A Tudor inh: -26%

How did COc1cc(C)ccc1OCCCOc1ccccc1Br do in these assays?
HP1b binding inh: 68%; CtBP-E1A blk: 10; Six1-Eya2 inh: 29; BAZ2B block: 51%; JMJD2A Tudor inh: -13%

Results for COc1ccc(/C=C2\NC(=S)N(CC3CCCO3)C2=O)c(OC)c1C (stereo not given) ?
HP1b binding inh: 17%; G9a inh: 50µM*; CtBP-E1A blk: 6; Six1-Eya2 inh: -8; BAZ2B block: inconclusive; JMJD2A Tudor inh: -32%

How did CN(C)c1ccc(NC(=O)CSc2nc3ccccc3c(=O)n2C2CCCCC2)cc1 do in these assays?
HP1b binding inh: inconclusive; G9a inh: 7.9µM*; CtBP-E1A blk: inconclusive; Six1-Eya2 inh: inconclusive; BAZ2B block: 10µM*; JMJD2A Tudor inh: 7.9µM*

What do the screens show for `Cc1ccc(CN(C(=O)COc2c(C)cccc2C)C2CCS(=O)(=O)C2)o1` (stereo not given)?
HP1b binding inh: 35%; G9a inh: -15%[59 µM]; BAZ2B block: -30%; JMJD2A Tudor inh: -31%

What do the screens show for `CC12CCC(C(=O)N(CCCCN3CCN(Cc4ccccc4)CC3)C1=O)C2(C)C` (stereo not given)?
HP1b binding inh: -6%; G9a inh: 56µM*; CtBP-E1A blk: 0; Six1-Eya2 inh: 35; BAZ2B block: -16%; JMJD2A Tudor inh: inconclusive

What do the screens show for `COc1ccc(C)cc1N1C(=N)/C(=C2/Nc3ccccc3S2)C(c2ccccc2)C1=O` (stereo not given)?
HP1b binding inh: inconclusive; G9a inh: 10µM*; CtBP-E1A blk: -4; Six1-Eya2 inh: -8; BAZ2B block: inconclusive; JMJD2A Tudor inh: inconclusive

How did CCOc1ccc(CN2CCN(C(=O)c3ccccc3)CC2)cc1 do in these assays?
HP1b binding inh: inconclusive; G9a inh: inconclusive; CtBP-E1A blk: 33; Six1-Eya2 inh: 27; BAZ2B block: inconclusive; JMJD2A Tudor inh: -13%[11.4 µM]

What do the screens show for `CCC(=O)Oc1c(Sc2ccc(Cl)cc2)c(C)nn1-c1ccccc1`?
HP1b binding inh: 30%; G9a inh: 2.8µM*; BAZ2B block: 1%; JMJD2A Tudor inh: -22%
